Screens as filed in PubChem.
Most compounds without a hit are left out; they make up all but 0.94% or so of the library.
SSB-PriA inh: K. pneumoniae PriA-SSBct interaction inhibition; inhibition, % at 33 µM; AID 1272365; AlphaScreen SSBct-PriA binding, biotinylated peptide; 430,000 tested, 0.6% active; in the data active = inhibition mostly above about 37%, no sharp cut-off; inactive = mostly below about 20%;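 note: plate controls were negative control peptide for no effect and reference peptide for full effect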
MazEF act: MazEF (E. coli) toxin RNase activation; activation, % at 20 µM; P0AE70; FAM/BHQ RNA-DNA oligo cleavage fluorescence, 5 h; 350,000 tested, 0.32% active; AID 504720; in the data active = activation above about 50%
Target sequence (P0AE70 whole entry, looked up): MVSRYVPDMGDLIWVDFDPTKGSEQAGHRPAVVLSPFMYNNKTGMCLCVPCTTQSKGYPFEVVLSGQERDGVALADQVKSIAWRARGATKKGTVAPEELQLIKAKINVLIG
BH1578 lux ind: quorum light induction in luxS cqsA deficient V. cholerae | V. cholerae BH1578 lux reporter, luminescence, 6 h | activation, % at 18.7 µM | 350,000 tested, 0.16% active; in the data active = activation mostly above about 9.7%, no sharp cut-off
Mtb hypoxia inh: Mtb hypoxia fluorescent reporter inhibition | M. tuberculosis hypoxia-regulated fluorescent reporter, fluorescence | fluorescence inhibition, % (concentration not given with the values) | 300,000 tested, 0.1% active | AID 1159583; in the data active = fluorescence inhibition mostly above about 23%, no sharp cut-off; inactive = mostly below about 17%
Numbers without * were called inactive; i = inactive; x = no result given; + = active, no number.

SMILES	SSB-PriA inh	MazEF act	BH1578 lux ind	Mtb hypoxia inh
Cc1cccc(NC(=S)NN=C2CC(C)(C)Oc3ccc(O)cc32)c1	46.8*	x	x	-11.3
Fc1ccc(Nc2nc(NCCCn3ccnc3)nc3nc[nH]c23)cc1	29.0*	x	x	x
O=C(Cn1ncccc1=O)N1C2CCC1CC(S(=O)(=O)c1ccccc1)C2 (stereo not drawn)	88.0*	x	x	x
Cn1cccc1Cc1nnc(SCC(=O)Nc2ccc3c(c2)OCO3)n1-c1ccc(Cl)cc1	87.2*	x	x	x
NC(=O)c1nc(C2CCCCC2)nc2c1[nH]c(=O)n2-c1ccc(F)cc1	-10.6	85.6*	-0.3	10.6
CCCN1CCN(CCCNC(=O)c2ccc3nc(N4CCCCC4)sc3c2)CC1	99.9*	3.7	-0.3	4.8
COC(=O)c1cc(C(=O)NCC2CCCCC2)cc([N+](=O)[O-])c1	1.0	1.3	-0.3	3.3
Cc1ccc(NC(=O)CSc2nc3ccccc3c(=O)n2Cc2cccs2)cc1	-0.9	-22.3	-0.2	-4.9
CCCCC(=O)Nc1nnc(-c2ccc(C(F)(F)F)cc2)o1	-27.0	x	x	x
O=C(Nc1ccccc1[N+](=O)[O-])C(=O)N1CCN(Cc2ccc3c(c2)OCO3)CC1	50.0*	x	x	x
CCOC(=O)C=c1sc(=Cc2ccc3cc(OC)ccc3c2)c(=O)n1CC(=O)NCC1CCCO1 (stereo not drawn)	-16.3	x	x	x
COc1cccc2sc3cc(C#Cc4ccccn4)ccc3c(=O)c12	46.0*	-13.7	i	5.6
COc1cccc(-c2cn3c(C(=O)N4CCN(c5ccccc5OC)CC4)csc3n2)c1	20.0	x	x	x
CCCCCn1c(NS(=O)(=O)c2ccc3ccccc3c2)c(S(=O)(=O)c2ccc(C)cc2)c2nc3ccccc3nc21	62.2*	x	x	x
O=C(c1c[nH]c2ccccc12)N1CCC(CSCc2ccco2)CC1	35.0*	x	x	x
O=C(c1ccc(N2CCOCC2)nn1)N1CCN(c2ccccn2)CC1	12.0	x	x	x
C[C@H]1CCCN(S(=O)(=O)c2ccc(C(=O)Nc3nnc(Cc4cccs4)o3)cc2)C1	91.0*	x	x	x
CC(C)(Oc1ccc(Cl)cc1)C(=O)NCCn1ncc2c(=O)n(Cc3ccccc3F)cnc21	-4.0	x	x	x
O=[N+]([O-])c1cc(F)c(N2CCc3ccccc3C2)cc1N1CCCCCC1	65.5*	x	x	x
Cc1nnc(NC(=O)CSc2ccnc3c2c(=O)n(C)c(=O)n3C)s1	-21.0	x	x	x
CCOC(=O)c1cnc(-n2[nH]c(C)c(Cc3ccccc3)c2=O)[nH]c1=O	83.7*	-10.7	i	17.9
CC(C)S(=O)(=O)c1cccc(C(=O)Nc2nnc(Cc3cccs3)o2)c1	41.0*	x	x	x
N#Cc1nc(-c2ccc(Cl)cc2)oc1N1CCCCC1	64.9*	-1.9	0.5	10.0
CC1CC(C)CN(CCCNC(=O)c2ccc3nc(N4CCCCC4)sc3c2)C1 (stereo not drawn)	-6.7	12.2	-0.1	9.7
Cc1c2cc(O)c(=O)cc-2oc2cc(O)c(O)cc12	53.1	410.0*	-0.2	16.7
SMILES	SSB-PriA inh	MazEF act	BH1578 lux ind	Mtb hypoxia inh
COc1cccc(CN(C)C(=O)c2cccc(S(=O)(=O)NCc3ccccc3)c2)c1OC	-4.7	6.0	-0.3	-9.4
Cc1ccc(NC(=O)C(=O)N2CCC(Cc3ccccc3)CC2)c([N+](=O)[O-])c1	39.0*	x	x	x
O=C(c1csc2c1CCCC2)N1CCN(c2ccc(F)cc2)CC1	14.0	53.3*	-16.7	1.1
COc1cc([N+](=O)[O-])ccc1-c1ccc(C=Nn2cnnc2)o1	-9.1	x	x	6.6
CSc1cccc(C(=O)N(CCn2cccn2)c2nc3c(Cl)cccc3s2)c1	-9.0	x	x	x
COc1ccc(-c2ccc(/C=C3/C(=N)N4C(C)=CSC4=NC3=O)o2)c([N+](=O)[O-])c1	8.6	67.9*	-0.1	4.3
C=CCn1cc(/C=N/Nc2nc3ccccc3[nH]2)c2ccccc21	x	10.4	-2.1	x
C/C(Cl)=C\Cn1c(O)c(N=O)c2ccccc21	14.9	-2.8	+	9.2
CCCNC(=O)C(=O)NCCc1ccc2c(c1)CCCN2CCC	2.8	x	x	x
c1cc(-c2n[nH]c(Cn3cncn3)n2)ccn1	-21.0	x	x	x
CCCN1CCCc2cc(CCNS(=O)(=O)CCc3ccc(OC)cc3)ccc21	60.0*	x	x	x
Cc1ccc(S(=O)(=O)N(C)CN=C(N)N[N+](=O)[O-])cc1	-16.8	x	x	x
CC1C/C(=N/Nc2ccc([N+](=O)[O-])cc2[N+](=O)[O-])CC(C)(C)C1 (stereo not drawn)	x	2.8	i	x
COc1ccc(OC)c(NC(=O)CSc2ccccc2)c1	-24.2	4.9	x	14.6
O=[N+]([O-])c1ccc(C2CCCC/C2=N\OCc2cccc(F)c2)c([N+](=O)[O-])c1 (stereo not drawn)	x	-3.1	-1.4	x
Cc1[nH]nc(-c2nn3c(-c4ccccn4)nnc3s2)c1Br	67.5*	x	x	x
Cc1ccc(S(=O)(=O)Nc2c(S(=O)(=O)c3ccc(C)cc3)c3nc4ccccc4nc3n2CCC(C)C)cc1	62.5*	x	x	x
Cc1ccc(Cl)cc1S(=O)(=O)NCCc1ccc2c(c1)CCCN2C	59.0*	x	x	x
COc1ccc(/C=C(\C#N)C(=O)OCC(=O)Nc2c(C)cccc2C)cc1	-3.8	1.7	-0.1	9.7
CC1CCCN(C(=O)c2ccc3c(c2NCCO)C(=O)c2ccccc2C3=O)C1 (stereo not drawn)	64.1*	12.1	0.2	x
Cc1nc2scc(-c3cccc(NC(=O)Cc4ccc(F)cc4)c3)n2c(=O)c1C	-4.0	x	x	x
O=[N+]([O-])c1ccc(N2CCN(Cc3ccccc3)CC2)c2ncccc12	34.0	x	x	x
COc1ccc(N2CCN(C(CNC(=O)c3ccc4c(c3)OCO4)c3cccnc3)CC2)cc1 (stereo not drawn)	3.3	-4.7	+	-5.9
CN(C)c1ccc(C=NNC(=O)C2CC2c2ccccc2)cc1 (stereo not drawn)	44.1*	x	x	3.5
Cc1ccccc1NC(=S)NN=Cc1ccc(O)cc1O	49.9*	x	x	-2.2
SMILES	SSB-PriA inh	MazEF act	BH1578 lux ind	Mtb hypoxia inh
COc1ccc(N=c2oc3c(OC)cccc3cc2C(=O)NCc2ccco2)cc1OC	9.5	343.5*	i	-11.6
O=C(c1ccccc1Br)N1CCC(CSC2=NCCS2)CC1	3.0	x	x	x
Cc1ccc(S(=O)(=O)N2CCCC(C(=O)Nc3nnc(Cc4cccs4)o3)C2)cc1 (stereo not drawn)	12.0	x	x	x
NC(=NOC(=O)c1cccnc1)c1ccccc1Cl	-1.5	x	x	x
N#CCCSc1ccccc1NC(=O)c1ccc(N2C(=O)CCC2=O)cc1	-11.0	x	x	x
Cc1c(C(=O)N2CCN(Cc3ccc4c(c3)OCO4)CC2)cccc1[N+](=O)[O-]	-4.9	2.7	-0.3	10.3
Cc1cc(C2(c3ccc(O)c(C)c3)OS(=O)(=O)c3ccccc32)ccc1O	-13.0	x	x	x
c1ccc(-c2nc(N3CCCC3)c3ccccc3n2)nc1	54.2	x	x	x
CCOC(=O)/C=c1\s/c(=C\c2ccc3cc(OC)ccc3c2)c(=O)n1CC(=O)NCC1CCCO1 (stereo not drawn)	x	170.4*	-0.5	x
COc1ccc(-c2cn3c(C)c(C(=O)N(C)c4ccccc4)sc3n2)cc1	38.0*	x	x	x
COc1ccccc1-c1csc(/C(C#N)=C2\C=CC=CN2C)n1	70.0*	x	x	x
CC1CCCC(=NNc2ccc([N+](=O)[O-])cc2[N+](=O)[O-])C1 (stereo not drawn)	57.8*	x	x	14.9
Cc1ccc(S(=O)(=O)Nc2c(S(=O)(=O)c3ccccc3)c3nc4ccccc4nc3n2CCc2ccccc2)cc1	44.8	x	x	x
C(=NNc1nc2ccccc2[nH]1)c1c[nH]c2ccccc12	50.4*	x	x	-10.2
CC(=O)N1CCc2c(sc(NC(=O)Cc3ccc4c(c3)OCO4)c2C#N)C1	-17.0	x	x	x
